Bioassay records as filed in PubChem.
CatB inh = human cathepsin B inhibitors, primary screen, biochemical, fluorogenic substrate | P07858 | purified cathepsin B, fluorescence | inhibition, %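 (tested at 10 µM)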 | 0.1% of 63,000 active | AID 453, 2006; in the data active means inhibition above about 21%
ROCK2 inh = inhibitors of human ROCK2 kinase, primary screen, biochemical, high-throughput, luminescence. inhibition, % at 6 µM. purified ROCK2, Kinase-Glo ATP depletion luminescence. 0.35% of 60,000 active;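 active means inhibition above the screen-wide mean inhibition plus 3 SD, cut at about 18% in these data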
CatL inh = inhibitors of human cathepsin L, biochemical | Procathepsin L (Homo sapiens), P07711 | purified cathepsin L, fluorogenic substrate, fluorescence | inhibition, %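 (tested at 10 µM)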 | 0.17% of 58,000 active; in the data active means inhibition above about 45%
CatB mixtures = cathepsin B inhibitors from pooled compounds, primary screen, biochemical, compound mixtures, AMC fluorescence | P07858 | inhibition, %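 (ten-compound pools at 5 µM per compound and 50 µM total)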 | AID 488, 2006 | Purified cathepsin B, AMC dipeptide fluorescence | 0.06% of 62,000 active; in the data active means inhibition above about 22%, passing the limit was not always enough; inconclusive means no clear call, values can overlap the other calls
PKA inh = inhibitors of human PKA kinase activity, primary screen, biochemical, ATP-depletion luminescence, Kemptide substrate; cAMP-dependent protein kinase catalytic subunit alpha (Homo sapiens), P17612; PKA Kemptide phosphorylation, Kinase-Glo ATP luminescence; inhibition, % at 6 µM; 0.1% of 65,000 active; AID 524, 2006;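 active means inhibition above the screen-wide mean inhibition plus 3 SD, cut at about 21% in these data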
CatS inh = inhibitors of human cathepsin S, biochemical, compound mixtures. 0.06% of 62,000 active. recombinant cathepsin S, AMC dipeptide fluorescence, pooled mixtures. inhibition, %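 (tested at 5 µM per compound within 10-compound mixtures)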. AID 501, 2006; in the data active means inhibition above about 32%, passing the limit was not always enough; inconclusive means no clear call, values can overlap the other calls
Of the large screens only hits and unclear results are named; the others gave an inactive call. Compounds with a hit are over-represented: about 0.51% of the library has one in this group of screens.

CCn1cc(C(=O)N2CCCc3ccccc32)c2cc(OC)c(OC)cc2c1=O	none (no result: ROCK2 inh, CatL inh)
c1ccc(Cn2ncc3c2ncn2nc(-c4ccncc4)nc32)cc1	PKA inh 48
O=C(Oc1oc(-c2ccco2)nc1C=Nc1ccccc1)c1ccco1	CatB inh 22
CCn1cc(C(=O)Nc2nncs2)c(=O)c2cc(F)c(N3CCN(C(=O)c4ccco4)CC3)cc21	none
CCCCc1[nH]nc2c1C1(C(=O)N(CC)c3ccccc31)C(C#N)=C(N)O2 (stereo not given)	CatB inh 25
CCN(CCCNS(=O)(=O)c1ccc2c(c1)CCN2C(C)=O)c1cccc(C)c1	none
Nc1ncc2c(n1)CC(c1ccco1)CC2=O (stereo not given)	none
CC1CCN(CCCNC(=O)c2cc3c(=O)n(C)c4ccccc4c3n2C)CC1	CatS inh inconclusive
CC(=O)c1cc(C#N)c(SCc2ccncc2)nc1C	ROCK2 inh 28 (no result: CatB mixtures, CatS inh)
CCCCc1c(C)nc(N)[nH]c1=O	ROCK2 inh 18
c1ccc(Cn2ncc3c2ncn2c(-c4ccncc4)nnc32)cc1	PKA inh 76
O=C(c1cc2ccccc2o1)N1CCN=C1SCc1cccnc1	none
Cc1ccc(-n2ncc3c2ncn2c(-c4ccncc4)nnc32)cc1	none
COc1cccc(NC(=O)NC2(C(F)(F)F)Oc3ccccc3O2)c1	none (no result: ROCK2 inh)
Cn1c(C(=O)NCCCN2CCOCC2)cc2c(=O)n(C)c3ccccc3c21	CatS inh 47
CN1/C(=N\O)c2cccc3cccc1c23	ROCK2 inh 37
Cc1cccc(C)c1OCC(=O)Nn1c(C)nc2ccccc2c1=O	none
Cn1c(C(=O)NCCN2CCCCCC2)cc2c(=O)n(C)c3ccccc3c21	CatS inh 69
CC(=O)OC1(C(F)(F)F)Oc2ccccc2NC1=O (stereo not given)	CatB inh 75, CatL inh 85, CatB mixtures 61
Cc1occc1C(=O)n1nnc2ccccc21	none
Cc1cc(C)c2c(=O)n(CC(=O)NCCCN3CCOCC3)sc2n1	none
C=CCOC(=O)CC(NC(=O)c1ccccc1)c1ccccc1 (stereo not given)	none
CN1c2cccc3cccc(c23)N(C)C1(C)C	none
O=C(c1ccccc1)c1ccc2nc[nH]c2c1	ROCK2 inh 33
COc1cccc(C(c2sc3nc(C)nn3c2O)N2CCc3ccccc3C2)c1 (stereo not given)	none
O=C(NC1CCCC1)c1ccc2nc[nH]c2c1	none
CN1CCN(S(=O)(=O)c2ccc(Br)s2)CC1	CatL inh 97
CC(=O)n1cc(-c2ccncc2)c2ccccc21	ROCK2 inh 61, PKA inh 26
O=C1CC(c2ccco2)Cc2nc(N3CCc4ccccc4C3)ncc21 (stereo not given)	CatB inh 21
CC(=O)Nc1c(C(=O)c2ccccc2)oc2ccccc12	CatL inh 104, CatS inh inconclusive
Cc1noc(/C=C/N(C)C)c1S(=O)(=O)N1CCN(c2ccccc2)CC1	CatL inh 53
CC(=O)c1cc(C#N)c(SCCC(C)C)nc1C	none
Cn1c(C(=O)NCCN2CCN(Cc3ccccc3)CC2)cc2c(=O)n(C)c3ccccc3c21	CatS inh 58
C=CC(=C)CC(NC)c1ccccc1 (stereo not given)	CatL inh 53
CCn1c(Sc2ccc(N)cc2Cl)nc2ccccc21	none
c1cc2c(cc1Nc1nc(-c3ccc4c(c3)OCO4)cs1)OCCO2	ROCK2 inh 24
Cc1cc(C)c2c(=O)n(CC(=O)NCCCN3CCN(c4ccccc4F)CC3)sc2n1	CatL inh 65
O=C(Oc1oc(-c2ccco2)nc1C=Nc1ccccc1)c1ccoc1	none (no result: CatB mixtures, CatS inh)
CC(=O)c1cccc(NC(=O)NCc2cccs2)c1	ROCK2 inh 20
CCN(CC)c1ccc(/C=N/n2c(=S)[nH]nc(C)c2=O)cc1	CatL inh 104
CCSc1ccccc1C(=O)n1nnc2ccccc21	CatB inh 32, CatB mixtures 30
Cn1c(C(=O)NCCCN2CCN(c3ccccc3F)CC2)cc2c(=O)n(C)c3ccccc3c21	none
Nc1nc2n(n1)C1(CCCCC1)C1=C(CCCC1)N2	CatB inh 39, CatB mixtures 69
